PubChem BioAssay (NCATS)
Several values for one entry are separate records, joined by “and”; a condition that tells them apart may be missing. Equal entries are not always repeated. For part of these data: Potency and affinity values are given separately. Activity calls are given as the source filed them.

Key:
[1] = qHTS profiling of the MIPE4 collection as inhibitors of Plasmodium falciparum (3D7) proliferation (AID 743344);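 also: scaled between DMSO vehicle wells and 0.29 µM artemisinin as full inhibition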; details: P. falciparum 3D7 in erythrocytes, SYBR Green DNA fluorescence, 72 h; at 28.5 µM unless noted
In short: (§1)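 Parasite DNA was quantified by SYBR Green I fluorescence (ex 485, em 535 nm) after overnight lysis in saponin/Triton buffer at room temperature. Cultures at 0.3% parasitemia and 2.5% hematocrit were first exposed to compound for 72 h at 37 C; signals were normalised to artemisinin (0.29 uM) and vehicle wells.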

[2] = qHTS profiling of the MIPE4 collection as inhibitors of Plasmodium falciparum (DD2) proliferation (AID 743345); details: P. falciparum Dd2 in erythrocytes, SYBR Green DNA, 72 h; at 28.5 µM unless noted
In short: as §1

[3] = qHTS profiling of the MIPE4 collection as inhibitors of Plasmodium falciparum (DD2) proliferation (Rep 2) (AID 743346); details: P. falciparum Dd2 in erythrocytes, SYBR Green DNA, 72 h; at 28.5 µM unless noted
In short: as §1

[4] = qHTS profiling of the MIPE4 collection as inhibitors of Plasmodium falciparum (HB3) proliferation (AID 743347);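 also: plate controls were DMSO vehicle wells for no effect and artemisinin wells for full effect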; details: P. falciparum HB3 in erythrocytes, SYBR Green DNA, 72 h; at 28.5 µM unless noted
In short: as §1

[5] = Ebola virus entry assay, green fluorescence channel
[6] = Ebola virus entry assay, blue channel fluorescence
[7] = Ebola virus entry assay, green fluorescence channel; remark: listed apart in the source
[8] = Ebola virus entry assay, blue channel fluorescence; remark: listed apart in the source
[9] = Ebola virus entry assay, ratio channel
[10] = Ebola virus entry assay, green channel fluorescence
[11] = Ebola virus entry assay, blue channel fluorescence; remark: listed apart in the source
[12] = Ebola virus entry assay, reporter ratio channel; AC50: Channel type: primary unless noted; outcome: Channel type: primary unless noted
[13] = Ebola virus entry assay, blue channel (ratio component)
[14] = Ebola virus entry reporter assay, green channel fluorescence
[15] = Ebola virus entry assay, ratio channel readout
For efficacy in this document: 0% is about no effect.

CCOC(=O)c1ncn2c1CN(C)C(=O)c1cc(F)ccc1-2
94.6%: growth, % of control [4]
69.1%: parasite growth, % of DMSO control [1]
84.4%: parasite growth remaining, % of DMSO control (lower = more inhibition) [2]
74.8%: parasite growth, % of control (lower = inhibition) [3]
inactive: efficacy [5] -22.5% | outcome [6] | outcome [7] | outcome [8] | outcome [9] | outcome [10] | outcome [11] | outcome [12] | outcome [13] | outcome [14]

NCC(CC(=O)O)c1ccc(Cl)cc1 (stereo unspecified)
inactive: efficacy [5] -35.7% | outcome [6] | outcome [7] | outcome [15] | outcome [11] | outcome [12] | outcome [13] | outcome [14]

CC(C(=O)O)c1cccc(C(=O)c2ccccc2)c1 (stereo unspecified)
inactive: efficacy [5] 11.5% | outcome [6] | outcome [7] | outcome [8] | outcome [10] | outcome [11] | outcome [12] | outcome [13]

Cc1cccc(Nc2ccncc2S(=O)(=O)NC(=O)NC(C)C)c1
inactive: efficacy [5] -34.9% | outcome [6] | outcome [7] | outcome [15] | outcome [10] | outcome [11] | outcome [12] | outcome [13]

O=c1[nH]cc(F)c(=O)[nH]1
44.8%: parasite growth, % of control (lower = inhibition) [3]
85.2%: growth, % of control [4]
42.1%: parasite growth, % of DMSO control [1]

CC(C)=CCOc1c2occc2cc2ccc(=O)oc12
inactive: efficacy [5] 19.5% | outcome [9] | outcome [10]
active: AC50 [8] 25.1 µM | AC50 [12] 25.1 µM

c1ccc2c(c1)OCC(C1=NCCN1)O2 (stereo unspecified)
inactive: efficacy [5] 12.1% | outcome [8] | outcome [9] | outcome [10] | outcome [13]
active: AC50 [12] 35.5 µM

COc1ccc(Cc2nccc3cc(OC)c(OC)cc23)cc1OC
inactive: efficacy [5] 13% | outcome [8] | outcome [9] | outcome [10] | outcome [12] | outcome [13]

CC(=O)SC[C@@H](C)C(=O)N1CCC[C@H]1C(=O)N[C@@H](Cc1ccccc1)C(=O)O
inactive: efficacy [5] 13.4% | outcome [8] | outcome [9] | outcome [10] | outcome [12] | outcome [13]

CCCN1CCC[C@@H]2Cc3[nH]ncc3C[C@H]21
inactive: efficacy [5] -15.1% | outcome [8] | outcome [9] | outcome [10] | outcome [12] | outcome [13]

Cc1cccc(C)c1NC1=NCCCS1
inactive: efficacy [5] -17.5% | outcome [8] | outcome [9] | outcome [10] | outcome [12] | outcome [13]

O=C(O)c1ccc2[nH]cc(CCCCN3CC=C(c4ccccc4)CC3)c2c1
inactive: efficacy [5] 28% | outcome [8] | outcome [9] | outcome [10] | outcome [12] | outcome [13]

CC(C)Oc1ccc2c(=O)c(-c3ccccc3)coc2c1
inactive: efficacy [5] 27.1% and 23.5% | outcome [8] | outcome [9] | outcome [10] | outcome [12] | outcome [13]

CC1NCCOC1c1ccccc1 (stereo unspecified)
inactive: efficacy [5] -41.7% | outcome [8] | outcome [9] | outcome [10] | outcome [12] | outcome [13]

N[C@@H](Cc1ccc(Oc2cc(I)c(O)c(I)c2)c(I)c1)C(=O)O
inactive: efficacy [5] -32% | outcome [8] | outcome [9] | outcome [10] | outcome [12] | outcome [13]

CN1CC(=O)N/C1=N/C(=O)Nc1cccc(Cl)c1
inactive: efficacy [5] -15.3% | outcome [8] | outcome [9] | outcome [10] | outcome [12] | outcome [13]

CCN(CC)CCOC(=O)C(O)(c1ccccc1)c1ccccc1
inactive: efficacy [5] -15.5% | outcome [8] | outcome [9] | outcome [10] | outcome [12] | outcome [13]

CCCC1CCCCN1 (stereo unspecified)
inactive: efficacy [5] -19.4% | outcome [8] | outcome [9] | outcome [10] | outcome [12] | outcome [13]

CC(=O)[C@H]1CC[C@H]2[C@@H]3CC[C@H]4C[C@](C)(O)CC[C@]4(C)[C@H]3CC[C@]12C
inactive: efficacy [5] 28.4% | outcome [8] | outcome [9] | outcome [10] | outcome [12] | outcome [13]

CC(C)=CC1C(C(=O)OCc2cccc(Oc3ccccc3)c2)C1(C)C (stereo unspecified)
inactive: efficacy [5] -13.4% | outcome [8] | outcome [9] | outcome [10] | outcome [12] | outcome [13]

CC(C)(C)NCC(O)c1cc(Cl)c(N)c(Cl)c1 (stereo unspecified)
inactive: efficacy [5] -12% | outcome [8] | outcome [9] | outcome [10] | outcome [12] | outcome [13]

C[C@@H]1CC(=O)NN=C1c1ccc(NN=C(C#N)C#N)cc1
inactive: efficacy [5] -24% and 20% | outcome [8] | outcome [9] | outcome [10] | outcome [12] | outcome [13]

NP(N)(=O)NC(=O)c1ccc(F)cc1
inactive: efficacy [5] -25% | outcome [8] | outcome [9] | outcome [10] | outcome [12] | outcome [13]

COc1ccccc1N1CCNCC1
inactive: efficacy [5] 33.5% | outcome [8] | outcome [9] | outcome [10] | outcome [12]

O=[N+]([O-])c1cc([As](=O)(O)O)ccc1O
inactive: efficacy [5] -13% | outcome [8] | outcome [9] | outcome [10] | outcome [12] | outcome [13]

CC(=O)[C@H]1CC[C@H]2[C@@H]3CC[C@H]4C[C@H](O)CC[C@]4(C)[C@H]3C(=O)C[C@]12C
inactive: efficacy [5] -24.6% | outcome [8] | outcome [9] | outcome [10] | outcome [12] | outcome [13]

CC/C=C(\C(=O)N[C@@H]1C(=O)N2C(C(=O)OCOC(=O)C(C)(C)C)=C(COC(N)=O)CS[C@H]12)c1csc(N)n1
inactive: efficacy [5] 11.1% and -32.9% | outcome [8] | outcome [9] | outcome [10] | outcome [12] | outcome [13]
